# Results published in PubChem BioAssay (EPA / NIEHS).
# Activity calls are given as the source filed them. Rule for the calls: active = hit-call score of the fitted dose curve at least 0.9, where 1 is the maximum; inactive = score below 0.9.
# Legend:
# Settings in all cases: mRNA level, 48 h; actives raise or lower the signal
# [1] = read-out: CYP2C9 (gene 1559); test: LTEA_HepaRG_CYP2C9: Life Technologies and Expression Analysis (LTEA) Assay for CYP2C9 using HepaRG (AID 2283484)
# How it was run: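 Cells plated 48 h, switched to serum-free induction medium, then treated in duplicate for 48 h at eight concentrations (max 100 uM, 0.5% DMSO). RNA then analysed by qRT-PCR for CYP2C9; curves fitted in both directions relative to DMSO.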
# [2] = read-out: CYP2E1 (gene 1571); test: LTEA_HepaRG_CYP2E1: Life Technologies and Expression Analysis (LTEA) Assay for CYP2E1 using HepaRG (AID 2283485)
# How it was run: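 HepaRG cells in serum-free induction medium exposed 48 h to test chemicals, 8 half-log concentrations up to 100 uM in 0.5% DMSO, duplicate. CYP2E1 mRNA by qRT-PCR, normalized to ACTB, GAPDH, POLR2A; bidirectional fit versus DMSO.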
# [3] = read-out: CYP4A11 (gene 1579); test: LTEA_HepaRG_CYP4A11: Life Technologies and Expression Analysis (LTEA) Assay for CYP4A11 using HepaRG (AID 2283486)
# How it was run: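 Differentiated HepaRG cells, 48 h after plating, exposed in duplicate for 48 h to 8 half-log concentrations up to 100 uM in 0.5% DMSO in serum-free induction medium. CYP4A11 mRNA measured by TaqMan qRT-PCR, normalized to ACTB, GAPDH and POLR2A.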
# [4] = read-out: Cytochrome P450 3A4 (Homo sapiens) (UniProt P08684); test: LTEA_HepaRG_CYP3A4: Life Technologies and Expression Analysis (LTEA) Assay for CYP3A4 using HepaRG (AID 2283487)
# How it was run: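 In a human hepatic line (HepaRG), duplicate wells were treated 48 h with up to 100 uM chemical in half-log dilutions. Endpoint: CYP3A4 mRNA induction or loss relative to 0.5% DMSO vehicle, by qRT-PCR.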
# [5] = read-out: DNA damage-inducible transcript 3 (DDIT3), DDIT3 (gene 1649); test: LTEA_HepaRG_DDIT3: Life Technologies and Expression Analysis (LTEA) Assay for DNA damage-inducible transcript 3 (DDIT3) using HepaRG (AID 2283488)
# How it was run: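 Differentiated human HepaRG cells in serum-free induction medium were exposed in duplicate for 48 h to 8 concentrations (top 100 uM, half-log steps, 0.5% DMSO). DDIT3 mRNA measured by TaqMan qRT-PCR, normalized to ACTB/GAPDH/POLR2A; bidirectional fit versus DMSO.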
# [6] = read-out: Pro-epidermal growth factor (Homo sapiens) (UniProt P01133); test: LTEA_HepaRG_EGF: Life Technologies and Expression Analysis (LTEA) Assay for Epidermal growth factor (EGF) using HepaRG (AID 2283489)
# How it was run: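 HepaRG cells (~100,000/well, 48 h pre-culture) exposed in duplicate for 48 h in serum-free induction medium to 8 half-log concentrations up to 100 uM in 0.5% DMSO. EGF mRNA by qRT-PCR, normalized to ACTB/GAPDH/POLR2A; bidirectional fit versus DMSO.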
# [7] = read-out: Early growth response protein 1 (EGR1) transcription factor, EGR1 (gene 1958); test: LTEA_HepaRG_EGR1: Life Technologies and Expression Analysis (LTEA) Assay for Early growth response protein 1 (EGR1) transcription factor using HepaRG (AID 2283490)
# How it was run: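 Read-out is EGR1 mRNA level by qRT-PCR, normalized to three housekeeping genes and analysed for gain or loss of signal against 0.5% DMSO. Source cells: human HepaRG, treated 48 h at up to 100 uM in half-log dilutions.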
# [8] = read-out: Ezrin (EZR), EZR (gene 7430); test: LTEA_HepaRG_EZR: Life Technologies and Expression Analysis (LTEA) Assay for Ezrin (EZR) using HepaRG (AID 2283491)
# How it was run: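 Gain or loss of EZR mRNA is scored relative to 0.5% DMSO in human HepaRG cultures treated 48 h with test chemicals in duplicate, eight half-log concentrations from 100 uM.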
# [9] = read-out: CYP3A5 (gene 1577); test: LTEA_HepaRG_CYP3A5: Life Technologies and Expression Analysis (LTEA) Assay for CYP3A5 using HepaRG (AID 2283493)
# How it was run: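 Differentiated HepaRG cells in serum-free induction medium were dosed 48 h with test chemicals (8-point half-log series, top 100 uM, 0.5% DMSO, duplicate). CYP3A5 mRNA measured by qRT-PCR, normalized to ACTB, GAPDH, POLR2A; bidirectional fit versus DMSO.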
# [10] = read-out: Fatty Acid-Binding Protein 1 (FABP1), FABP1 (gene 2168); test: LTEA_HepaRG_FABP1: Life Technologies and Expression Analysis (LTEA) Assay for Fatty Acid-Binding Protein 1 (FABP1) using HepaRG (AID 2283494)
# How it was run: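 HepaRG, 48 h post-plating switched to serum-free induction medium, then dosed 48 h (duplicate, 8 pts, ≤100 uM, 0.5% DMSO). RNA → Fluidigm TaqMan qRT-PCR, FABP1 normed to ACTB/GAPDH/POLR2A. Bidirectional curve fit vs DMSO.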
# [11] = read-out: Glutathione S-Transferase (GSTA2), GSTA2 (gene 2939); test: LTEA_HepaRG_GSTA2: Life Technologies and Expression Analysis (LTEA) Assay for Glutathione S-Transferase (GSTA2) using HepaRG (AID 2283497)
# How it was run: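 HepaRG, 48 h dosing, 8-pt half-log CRC from 100 uM, 0.5% DMSO vehicle, n=2; RNA → Fluidigm TaqMan qRT-PCR; GSTA2 vs ACTB/GAPDH/POLR2A; gain/loss fit vs DMSO.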
# [12] = read-out: Glutamate-cysteine ligase catalytic (GCLC), GCLC (gene 2729); test: LTEA_HepaRG_GCLC: Life Technologies and Expression Analysis (LTEA) Assay for Glutamate-cysteine ligase catalytic (GCLC) using HepaRG (AID 2283498)
# How it was run: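 Read-out is GCLC transcript level by Fluidigm-based TaqMan qRT-PCR, normalized to three housekeeping genes and fitted in both directions relative to 0.5% DMSO. Human HepaRG cells received chemicals for 48 h, up to 100 uM.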
# [13] = read-out: growth arrest and DNA damage 45 (GADD45G), GADD45G (gene 10912); test: LTEA_HepaRG_GADD45G: Life Technologies and Expression Analysis (LTEA) Assay for growth arrest and DNA damage 45 (GADD45G) using HepaRG (AID 2283499)
# How it was run: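 Differentiated human HepaRG cells, 48 h post-plating, exposed 48 h in serum-free induction medium to 8 half-log concentrations (top 100 uM, 0.5% DMSO) in duplicate. GADD45G mRNA measured by Fluidigm TaqMan qRT-PCR, normalized to ACTB, GAPDH, POLR2A; bidirectional fit versus DMSO.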
# [14] = read-out: Glutamate-cysteine ligase regulatory (GCLM), GCLM (gene 2730); test: LTEA_HepaRG_GCLM: Life Technologies and Expression Analysis (LTEA) Assay for Glutamate-cysteine ligase regulatory (GCLM) using HepaRG (AID 2283500)
# How it was run: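 Differentiated human HepaRG cells exposed 48 h in serum-free induction medium to 8-point half-log concentrations (top 100 uM, 0.5% DMSO), in duplicate. GCLM mRNA quantified by qRT-PCR, normalized to ACTB, GAPDH, POLR2A; bidirectional fitting versus DMSO.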
# [15] = read-out: Glutathione S-transferase M3 (GSTM3), GSTM3 (gene 2947); test: LTEA_HepaRG_GSTM3: Life Technologies and Expression Analysis (LTEA) Assay for Glutathione S-transferase M3 (GSTM3) using HepaRG (AID 2283501)
# How it was run: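 Differentiated human HepaRG cells were exposed in duplicate for 48 h in serum-free induction medium, 8 points from 100 uM top in half-log steps, 0.5% DMSO. GSTM3 mRNA was measured by TaqMan qRT-PCR, normalized to ACTB, GAPDH and POLR2A; bidirectional fit versus DMSO.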
# [16] = read-out: Heat shock 70 kDa protein 1 (HSPA1A), gene 3303; test: LTEA_HepaRG_HSPA1A: Life Technologies and Expression Analysis (LTEA) Assay for Heat shock 70 kDa protein 1 (HSPA1A) using HepaRG (AID 2283502)
# How it was run: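 Differentiated human HepaRG cells in serum-free induction medium were exposed in duplicate for 48 h to eight concentrations (top 100 uM, half-log steps, 0.5% DMSO). HSPA1A mRNA was quantified by qRT-PCR, normalized to ACTB, GAPDH and POLR2A, and fitted bidirectionally against DMSO.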
# [17] = read-out: Hypoxia-inducible factor 1-alpha (Homo sapiens) (UniProt Q16665); test: LTEA_HepaRG_HIF1A: Life Technologies and Expression Analysis (LTEA) Assay for Hypoxia-inducible factor 1 (HIF1A) Trancription factor using HepaRG (AID 2283503);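 note: HIF1A transcript by TaqMan qRT-PCR normalized to ACTB GAPDH and POLR2A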
# How it was run: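 HepaRG, 48 h exposure, 8-pt half-log series from 100 uM, 0.5% DMSO vehicle, duplicates. Readout: HIF1A transcript by qRT-PCR (Fluidigm array), housekeeping-normalised. Bidirectional curve fit vs DMSO baseline.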
# [18] = read-out: Cytochrome P450 3A7 (Homo sapiens) (UniProt P24462); test: LTEA_HepaRG_CYP3A7: Life Technologies and Expression Analysis (LTEA) Assay for CYP3A7 using HepaRG (AID 2283492)
# How it was run: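 Differentiated HepaRG cells in serum-free induction medium exposed 48 h in duplicate to 8-point half-log series from 100 uM top in 0.5% DMSO. CYP3A7 mRNA by qRT-PCR, normalized to ACTB/GAPDH/POLR2A, bidirectional fit versus DMSO.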
# [19] = read-out: Cytochrome P450 4A22 (Homo sapiens) (UniProt Q5TCH4); test: LTEA_HepaRG_CYP4A22: Life Technologies and Expression Analysis (LTEA) Assay for Cytochrome P450 4A22 (CYP4A22) using HepaRG (AID 2283495)
# How it was run: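 Differentiated HepaRG cells in serum-free induction medium exposed 48 h in duplicate to eight half-log concentrations up to 100 uM in 0.5% DMSO. CYP4A22 mRNA quantified by TaqMan qRT-PCR, normalized to ACTB, GAPDH and POLR2A; bidirectional fit versus DMSO.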
# [20] = read-out: Cytochrome P450 7A1 (Homo sapiens) (UniProt P22680); test: LTEA_HepaRG_CYP7A1: Life Technologies and Expression Analysis (LTEA) Assay for Cytochrome P450 7A1 (CYP7A1) using HepaRG (AID 2283496)
# How it was run: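 Gene expression endpoint in human HepaRG liver cells treated for 48 h with test chemicals (up to 100 uM, 0.5% DMSO). Values come from bidirectional concentration-response fitting versus DMSO.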
# Sequence of Cytochrome P450 3A4 (Homo sapiens) (P08684 whole entry, looked up): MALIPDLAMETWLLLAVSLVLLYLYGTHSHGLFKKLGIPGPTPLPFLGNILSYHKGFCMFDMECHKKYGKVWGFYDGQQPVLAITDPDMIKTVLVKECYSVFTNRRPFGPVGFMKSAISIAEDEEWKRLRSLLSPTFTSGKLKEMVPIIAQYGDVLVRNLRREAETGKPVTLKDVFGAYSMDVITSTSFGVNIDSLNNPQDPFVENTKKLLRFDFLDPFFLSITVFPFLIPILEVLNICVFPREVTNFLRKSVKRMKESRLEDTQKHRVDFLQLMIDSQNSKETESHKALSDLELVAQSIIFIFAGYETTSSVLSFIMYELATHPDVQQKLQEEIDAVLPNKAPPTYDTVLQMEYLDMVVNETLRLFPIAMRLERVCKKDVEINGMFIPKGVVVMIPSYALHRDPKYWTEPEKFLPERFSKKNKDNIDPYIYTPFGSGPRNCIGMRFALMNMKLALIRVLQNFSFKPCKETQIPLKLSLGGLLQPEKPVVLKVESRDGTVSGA
# Sequence of Cytochrome P450 3A7 (Homo sapiens) (P24462 whole entry, looked up): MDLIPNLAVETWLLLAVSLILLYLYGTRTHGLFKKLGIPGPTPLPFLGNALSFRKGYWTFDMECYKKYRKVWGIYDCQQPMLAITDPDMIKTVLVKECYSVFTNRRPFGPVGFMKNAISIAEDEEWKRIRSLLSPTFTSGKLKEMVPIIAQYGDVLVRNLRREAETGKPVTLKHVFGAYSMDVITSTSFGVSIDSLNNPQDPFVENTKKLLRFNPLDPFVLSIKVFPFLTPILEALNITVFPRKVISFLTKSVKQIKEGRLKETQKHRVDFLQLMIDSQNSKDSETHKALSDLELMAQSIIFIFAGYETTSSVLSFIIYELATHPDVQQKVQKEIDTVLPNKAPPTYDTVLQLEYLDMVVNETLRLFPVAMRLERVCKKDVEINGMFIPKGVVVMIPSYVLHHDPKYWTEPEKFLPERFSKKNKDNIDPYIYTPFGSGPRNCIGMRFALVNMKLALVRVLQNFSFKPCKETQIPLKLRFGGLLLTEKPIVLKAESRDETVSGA
# Sequence of Hypoxia-inducible factor 1-alpha (Homo sapiens) (Q16665 whole entry, looked up): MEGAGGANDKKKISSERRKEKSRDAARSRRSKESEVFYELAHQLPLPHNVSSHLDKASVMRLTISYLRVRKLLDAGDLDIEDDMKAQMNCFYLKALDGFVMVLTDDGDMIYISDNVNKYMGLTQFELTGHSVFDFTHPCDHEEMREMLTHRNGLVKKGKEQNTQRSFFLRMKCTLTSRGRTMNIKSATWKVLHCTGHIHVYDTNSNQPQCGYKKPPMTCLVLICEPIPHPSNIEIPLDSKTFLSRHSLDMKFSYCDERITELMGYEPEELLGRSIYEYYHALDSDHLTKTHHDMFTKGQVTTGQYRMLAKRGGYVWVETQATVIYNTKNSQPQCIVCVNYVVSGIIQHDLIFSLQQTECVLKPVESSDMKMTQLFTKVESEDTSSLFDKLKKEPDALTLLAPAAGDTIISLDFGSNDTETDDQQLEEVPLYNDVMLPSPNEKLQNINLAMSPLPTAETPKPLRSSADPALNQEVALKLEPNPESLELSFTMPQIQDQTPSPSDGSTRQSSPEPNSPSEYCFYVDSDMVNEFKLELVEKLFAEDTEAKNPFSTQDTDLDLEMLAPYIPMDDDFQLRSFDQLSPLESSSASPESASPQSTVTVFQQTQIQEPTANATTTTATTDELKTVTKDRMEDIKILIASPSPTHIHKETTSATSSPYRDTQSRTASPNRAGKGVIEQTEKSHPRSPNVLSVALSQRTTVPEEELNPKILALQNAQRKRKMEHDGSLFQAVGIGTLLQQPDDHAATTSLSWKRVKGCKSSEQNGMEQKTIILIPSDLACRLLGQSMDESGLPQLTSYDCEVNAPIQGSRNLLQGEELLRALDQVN
compound,measurement,setting,value
c1ccc2n[nH]nc2c1,outcome,[1],inactive
same,outcome,[2],inactive
same,outcome,[3],inactive
same,outcome,[4],inactive
same,outcome,[5],inactive
same,outcome,[6],inactive
same,outcome,[7],inactive
same,outcome,[8],inactive
same,outcome,[9],inactive
same,outcome,[10],inactive
same,outcome,[11],inactive
same,outcome,[12],inactive
same,outcome,[13],inactive
same,outcome,[14],inactive
same,outcome,[15],inactive
same,outcome,[16],inactive
same,outcome,[17],inactive
CCCCCCCCOc1ccc(C(=O)c2ccccc2)c(O)c1,outcome,[1],inactive
same,outcome,[2],inactive
same,outcome,[3],inactive
same,outcome,[4],inactive
same,outcome,[5],inactive
same,outcome,[6],inactive
same,outcome,[7],inactive
same,outcome,[8],inactive
same,outcome,[18],inactive
same,outcome,[9],inactive
same,outcome,[10],inactive
same,outcome,[19],inactive
same,outcome,[11],inactive
same,outcome,[12],inactive
same,outcome,[13],inactive
same,outcome,[14],inactive
same,outcome,[15],inactive
same,outcome,[16],inactive
same,outcome,[17],inactive
CC(C)(C)c1csc(-c2cc3cc(OCc4ccccc4CC(=O)O)ccc3o2)n1,AC50,[1],12.5 µM (active)
same,AC50,[2],16.8 µM (active)
same,AC50,[3],23.2 µM (active)
same,AC50,[4],76.1 µM (active)
same,AC50,[5],22.7 µM (active)
same,outcome,[6],inactive
same,AC50,[8],82.3 µM (active)
same,outcome,[18],inactive
same,AC50,[9],81.3 µM (active)
same,AC50,[10],32.6 µM (active)
same,AC50,[19],23.3 µM (active)
same,AC50,[11],31.9 µM (active)
same,AC50,[12],77.2 µM (active)
same,AC50,[13],12.1 µM (active)
same,AC50,[14],85.4 µM (active)
same,AC50,[15],37.7 µM (active)
same,AC50,[16],78 µM (active)
same,AC50,[17],87.3 µM (active)
CCCCCCCCN(C)CCCCCCCC,outcome,[1],inactive
same,outcome,[2],inactive
same,outcome,[3],inactive
same,outcome,[5],inactive
same,outcome,[6],inactive
same,outcome,[7],inactive
same,outcome,[8],inactive
same,outcome,[18],inactive
same,outcome,[9],inactive
same,outcome,[10],inactive
same,outcome,[19],inactive
same,outcome,[20],inactive
same,outcome,[11],inactive
same,outcome,[12],inactive
same,outcome,[13],inactive
same,outcome,[14],inactive
same,outcome,[15],inactive
same,outcome,[16],inactive
same,outcome,[17],inactive
O=c1ccc2ccccc2o1,outcome,[1],inactive
same,AC50,[2],50 µM (active)
same,outcome,[3],inactive
same,outcome,[4],inactive
same,outcome,[5],inactive
same,outcome,[6],inactive
same,outcome,[8],inactive
same,outcome,[18],inactive
same,outcome,[9],inactive
same,AC50,[10],36.8 µM (active)
same,outcome,[19],inactive
same,outcome,[11],inactive
same,outcome,[12],inactive
same,outcome,[13],inactive
same,outcome,[14],inactive
same,outcome,[15],inactive
same,outcome,[16],inactive
same,outcome,[17],inactive
COc1cccc([C@H](O)C2CCN(CCc3ccc(F)cc3)CC2)c1OC,outcome,[1],inactive
same,AC50,[2],16.7 µM (active)
same,outcome,[3],inactive
same,AC50,[4],50 µM (active)
same,AC50,[5],70.5 µM (active)
same,outcome,[6],inactive
same,outcome,[7],inactive
same,outcome,[8],inactive
same,outcome,[18],inactive
same,outcome,[9],inactive
same,outcome,[10],inactive
same,outcome,[19],inactive
same,outcome,[11],inactive
same,outcome,[12],inactive
same,AC50,[13],69.1 µM (active)
same,outcome,[14],inactive
same,AC50,[15],72.9 µM (active)
same,outcome,[16],inactive
same,outcome,[17],inactive
